Bioassay records as filed in PubChem BioAssay.
GLS inhibitor: inhibitors of human glutaminase (GLS); 0.21% of 410,000 active; Potency, µM (highest dose often 45.5 µM), without a hit: at the top dose activity change, negative = inhibition, most hits filed as inhibitors; GLS enzymatic activity, qHTS titration; further: on the % scale 0 is the no-effect control and ±100 the full control effect
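Human kidney-isoform GLS in 45 mM KH2PO4 pH 8.2, 0.02% Tween-20, with compound, started with 1mM L-Glutamine (added stock). Glutamate oxidase/HRP/Amplex red coupled fluorescence read at start and after 30 min at RT.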
JMJD2A Tudor: JMJD2A Tudor domain (human) inhibition; O75164; AlphaScreen JMJD2A-Tudor / H3K4me3 peptide binding; Potency, µM (doses to about 114 µM), inactives show top-dose activity change, negative = inhibition, hits mostly inhibitors; 4.4% of 390,000 active; further: on the % scale 0 is the no-effect control and ±100 the full control effect; nearly all actives have a fitted effect of over 50% in size
HP1b binding inh: HP1-beta chromodomain-methylated histone interaction inhibition; P83916; AlphaScreen HP1-beta / biotin-H3K9me3 peptide binding; Potency, µM (series often up to 114 µM), inactives show top-dose activity change, negative = inhibition, most hits filed as inhibitors; 0.56% of 390,000 active; AID 540317; further: nearly all actives have a fitted effect of over 70% in size
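AlphaScreen: HP1-beta (50 nM) preformed 30 min with biotin-H3(1-18)K9me3 peptide (50 nM) in PBS pH 7.4, 0.01% Tween-20. Compound added for 30 min at RT, then streptavidin donor/nickel chelate acceptor beads (10 ug/mL) for 30 min.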
G9a block: G9a (human) methyltransferase inhibition | 8.8% of 350,000 active | G9a H3K9 monomethylation, AlphaScreen, 2 h | Q96KQ7 | Potency, µM (series often up to 102 µM), inactives show at the top dose activity, negative = inhibition, most hits filed as inhibitors; further: on the % scale 0 is the no-effect control and ±100 the full control effect; nearly all actives have a fitted effect of over 75% in size
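Readings reflect AlphaScreen signal from monomethyl-H3K9 antibody detection. HMT at 20 nM; substrate b-H3K9 500 nM; cofactor SAM 20 uM; 2 h RT reaction; compounds tested as titrations in qHTS with 15 min preincubation.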
BAZ2B block: BAZ2B (human) inhibition; Q9UIF8; AlphaScreen BAZ2B-H3K14Ac peptide displacement; Potency, µM (titrated, usually from 114 µM), without a hit: at the top dose activity change, negative = inhibition, usual class: inhibitors; 4.4% of 360,000 active; AID 504333; further: on the % scale 0 is the no-effect control and ±100 the full control effect; nearly all actives have a fitted effect of over 60% in size
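Protein-peptide AlphaScreen: BAZ2B 50 nM, b-H3K14Ac 50 nM, 1x PBS pH 7.4 + 0.01% Tween-20. Preincubation 30 min RT; cpd 30 min RT (top 110 uM); beads 20 min RT, light-protected.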
L3MBTL1 inh: blocks human L3MBTL1 | Q9Y468 | AlphaScreen L3MBTL1–H3K9me1 peptide binding | Potency, µM (doses to about 57.1 µM), without a hit: top-dose activity, negative = inhibition, usual class: inhibitors | 0.66% of 230,000 active | AID 485360; further: on the % scale 0 is the no-effect control and ±100 the full control effect; nearly all actives have a fitted effect of over 60% in size
Target sequence (Q9Y468 whole entry, looked up): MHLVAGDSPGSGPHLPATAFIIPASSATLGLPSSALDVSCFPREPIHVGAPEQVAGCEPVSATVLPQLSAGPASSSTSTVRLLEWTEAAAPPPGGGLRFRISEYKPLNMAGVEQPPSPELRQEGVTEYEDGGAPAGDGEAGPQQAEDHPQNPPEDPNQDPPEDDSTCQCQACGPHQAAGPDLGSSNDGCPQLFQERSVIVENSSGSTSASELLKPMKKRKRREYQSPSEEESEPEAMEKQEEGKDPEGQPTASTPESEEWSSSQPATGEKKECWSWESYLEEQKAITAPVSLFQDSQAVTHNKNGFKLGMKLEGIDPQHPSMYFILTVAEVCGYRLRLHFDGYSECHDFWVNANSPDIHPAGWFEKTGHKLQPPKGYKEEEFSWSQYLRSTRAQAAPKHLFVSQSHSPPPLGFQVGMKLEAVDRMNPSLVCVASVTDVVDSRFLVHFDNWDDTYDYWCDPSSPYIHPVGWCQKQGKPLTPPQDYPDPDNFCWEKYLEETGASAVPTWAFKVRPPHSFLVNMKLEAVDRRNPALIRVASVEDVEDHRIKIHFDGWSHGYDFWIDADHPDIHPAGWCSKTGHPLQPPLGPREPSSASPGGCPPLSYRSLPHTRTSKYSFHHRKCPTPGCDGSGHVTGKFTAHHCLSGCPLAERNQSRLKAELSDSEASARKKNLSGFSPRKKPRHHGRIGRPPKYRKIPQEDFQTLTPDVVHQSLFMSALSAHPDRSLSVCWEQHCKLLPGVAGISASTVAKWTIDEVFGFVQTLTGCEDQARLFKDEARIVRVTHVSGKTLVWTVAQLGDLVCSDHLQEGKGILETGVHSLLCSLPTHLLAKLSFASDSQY
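AlphaScreen assay: L3MBTL1 (50 nM final) was preincubated 30 min at room temperature with biotinylated H3(1-15)K9me1 peptide (75 nM final), then 30 min with library compounds; streptavidin donor and nickel chelate acceptor beads (10 ug/mL final) added, 30 min dark.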
Active calls of the source: *; ? = inconclusive; · = not tested or not shown; [ ] = dose if it differs, or a comment. Hits are enriched below; roughly 10% of the tested compounds scored in any of these assays. The call rests on the fitted dose curve; in most records, active means well fitted curve in the direction sought with a large enough effect; inconclusive means small, poorly fitted or top-dose-only effect, or another doubt; inactive means no such curve, though single readings can be large; an effect the other way counts as inactive or inconclusive. Potency means the concentration at half of the fitted maximal effect.

SMILES	GLS inhibitor	JMJD2A Tudor	HP1b binding inh	G9a block	BAZ2B block	L3MBTL1 inh
Cc1nn(CC(=O)Nc2sc3c(c2C#N)CCC(C(C)(C)C)C3)c(C)c1[N+](=O)[O-] (stereo not given)	-18.7%	-22.9%	-23.4%	44.7µM*	-27.9%	-2.4%
Cc1cccc(NC(=O)/C(=C\c2ccco2)NC(=O)c2cccs2)c1	-8.7%	89.1µM*	?	31.6µM*	3.1%[57.1 µM]	2.8%
S=c1[nH]nc(-c2ccc(Cl)cc2)n1-c1ccc2c(c1)OCCO2	-4.5%	?	13.6%	1.78µM*	-32.9%	-6.5%
Cc1sc(C(C2C(=O)CC(C)(C)CC2=O)C2C(=O)CC(C)(C)CC2=O)cc1[N+](=O)[O-]	11.9%	28.2µM*	-8.5%	7.94µM*	56.2µM*	-21.6%
COc1ccccc1-c1nnc(NC(=O)C2CCCN2S(=O)(=O)c2cccs2)o1 (stereo not given)	-0.5%	·	·	·	·	·
Fc1ccccc1CN1CCCCCCC1	0.2%	3.98µM*	?	-49.9%[12.7 µM]	50.1µM*	·
COc1ccccc1Cn1c(=S)[nH]c2cc(C(=O)NC(C)C)ccc2c1=O	3.5%	-4.0%	19.5%	4.8%	5.7%	·
O=C(CNCCc1ccc(F)cc1)Nc1cc(F)ccc1F	-0.5%	28.2µM*	-5.9%	?	20µM*	·
CCOc1ccc(N2C(=O)CC(Cc3cc(C)cc(C)c3)C2=O)cc1 (stereo not given)	0.5%	-4.1%	43.0%	·	-8.1%	5.1%
CC(=O)c1ccc(C(=O)N(CCCN(C)C)c2nc3c(C)c(C)ccc3s2)cc1	-2.8%	?	?	-38.1%[59 µM]	?	·
O=C(NCc1ccco1)c1ccc2c(c1)N(Cc1ccccc1F)C(=O)c1ccccc1S2(=O)=O	-3.2%	-16.5%	6.5%	?	-12.2%	·
CC1C/C(=C/c2cccn2C)C(=O)/C(=C/c2cccn2C)C1 (stereo not given)	15.4%	25.1µM*	39.8µM*	?	31.6µM*	·
CCCCC[n+]1cccc2c3ccccc3ccc21	0.2%	?	14.2%	50.1µM*	33.5%	·
O=Cc1c(NCCN2CCCC2)c2ccccc2[nH]c1=O	-9.9%	?	31.0%	10µM*	5.9%	8.7%
Cc1ccc(Cl)c(OCCN2CCc3ccccc3C2)c1	15.0%	0.7%	42.6%	·	5.2%	11.4%
CC(=O)NCc1cn2c(C)csc2n1	-2.2%	-9.0%	10.4%	-1.3%[59 µM]	-4.9%	-25.0%
S=C(NC12CC3CC(CC(C3)C1)C2)N1CCCC1	6.6%	-11.6%	25.8%	11.6%[59 µM]	6.9%	1.1%
CCCCN(C)CC(O)Cn1cc(/C=C/C(=O)c2ccc(OC)c(OC)c2)c2ccccc21 (stereo not given)	1.8%	?	19.3%	-29.0%[59 µM]	?	·
Cc1cc(Cl)cc(C)c1OCCOCCNCc1ccccc1	-0.1%	22.4µM*	-3.8%	·	?	-0.9%
O=C(O)CN1C(=O)SC(Nc2ccccc2C(=O)O)C1=O (stereo not given)	21.2%	?	5.0%	39.8µM*	?	·
Cc1ccc2sc(N(CCCN(C)C)C(=O)c3ccc(S(=O)(=O)N(C)C4CCCCC4)cc3)nc2c1C	-4.2%	?	?	31.6µM*	?	-4.7%
COc1cc2c(=O)n(Cc3ccccc3Cl)c(=O)n(CC(=O)Nc3ccc(C)c(C)c3)c2cc1OC	2.4%	-2.4%	23.5%	0.4%[59 µM]	-0.3%	·
O=C(c1ccc(S(=O)(=O)Nc2ccccc2F)cc1)N1CCN(c2ccccc2O)CC1	24.6%	31.6µM*	27.3%	?	2.3%	-2.6%
CCOc1ccc(-c2cccc(NS(=O)(=O)c3ccccc3C(F)(F)F)c2)nn1	-1.7%	-19.2%	25.9%[57 µM]	-18.2%[59 µM]	-0.5%	·
COc1ccc(-n2c(SCC(=O)Nc3ccc(C(=O)O)cc3)nnc2-c2cccs2)cc1	6.5%	79.4µM*	29.7%	?	-2.7%	4.1%
SMILES	GLS inhibitor	JMJD2A Tudor	HP1b binding inh	G9a block	BAZ2B block	L3MBTL1 inh
Cc1ccc(S(=O)(=O)N2CC=C(C(=O)NCCC(C)C)CC2)cc1	4.0%	-7.4%	-2.8%	6.4%	-2.5%	·
COc1ccc(CNC(=O)Cc2c(C(=O)O)c(C)cn2C)cc1	1.4%	-8.0%	25.5%	4.5%[59 µM]	-16.9%	·
O=C(NNC(=S)NC(=O)c1cccs1)c1ccc(O)cc1	15.8%	-22.4%	49.8%	39.8µM*	0.4%	·
O=C(CNC(=O)c1ccc2n[nH]nc2c1)OC(C(=O)Nc1cc(C(F)(F)F)ccc1Cl)c1ccccc1 (stereo not given)	·	-26.0%	·	·	·	·
O=C(CSc1nnc(CNC(=O)c2ccco2)o1)Nc1ccc(Br)cc1	-1.1%	-1.9%	23.6%	10µM*	?	·
CC(C)(C)c1ccc(/C=N/N2C(=O)CSC2=S)cc1	23.0%	-34.3%	-5.0%	?	?	·
COc1ccc(CN2CCC(C(=O)NCCc3ccc(OC)c(OC)c3)CC2)c(OC)c1	-0.2%	-8.2%	11.6%	-1.5%	1.8%	·
CN1CCN(c2ccc([N+](=O)[O-])c(-n3nc(-c4ccccc4)c4ccccc4c3=O)c2)CC1	-3.9%	39.8µM*	-46.6%	44.7µM*	35.5µM*	-11.2%
CC(=O)c1cccc(NC(=O)Cn2nc(C(F)(F)F)c3c2CCC3)c1	1.4%	-7.2%	38.0%	5.2%[59 µM]	1.3%	·
CCN(CC)C(=O)C1=C(C)Nc2nc3ccccc3n2C1c1cccc(Cl)c1 (stereo not given)	10.2%	-16.0%	24.7%	-22.8%[59 µM]	0.5%	·
CC(C)OCCCNC(=S)NNC(=O)C(c1ccccc1)c1ccccc1	-0.2%	-9.2%	34.5%	·	2.1%	-2.2%
Cn1ccc2c(OCC(=O)NCc3ccccc3Cl)cccc2c1=O	2.3%	5.8%	35.2%	-0.9%[59 µM]	-2.5%	·
COc1cc([N+](=O)[O-])cc(/C=N/NC(=O)Cn2cncn2)c1O	-1.1%	25.1µM*	22.0%	?	31.6µM*	?
COc1ccc2nc(N=Nc3ccc(N(C)C)cc3)sc2c1	4.9%	?	-35.3%	22.4µM*	?	?
CCOC(=O)c1c(C)oc2cc(Br)c(O)c(Br)c12	12.8%	-20.4%	22.9%	6.31µM*	8.4%	-7.9%
CCOc1ccccc1CNc1ncnc2c1nc1n2CCCC1	4.2%	-1.7%	46.9%	-3.0%[59 µM]	1.3%	·
Cc1c(CC(=O)NCc2ccccc2Cl)c(=O)oc2cc(O)ccc12	26.2%	-4.5%	35.1%	-32.1%[59 µM]	-13.8%	·
O=C(NCc1nc2ccccc2[nH]1)c1ccc(Cl)c(S(=O)(=O)N2CCCC2)c1	-12.5%	-28.7%	17.9%	35.5µM*	-20.7%	-18.7%
